Assay outcomes from PubChem.
An excerpt weighted towards active compounds, which were near 0.93% of everything screened.
HIV TAR-Tat: HIV-1 TAR-Tat binding disruption; HIV-1 TAR RNA, Tat peptide displacement FRET; active compounds read high; z-score (concentration not given with the values); 0.6% of 100,000 active; active means z-score of 3 or more in at least 2 runs
CDC25B CDK2 inh: human CDC25B-CDK2/CyclinA binding inhibition; P30305+P24941; HTRF CDC25B-CDK2/CyclinA binding, anti-His/anti-Flag; active compounds read high; z-score (concentration not given with the values); 0.72% of 94,000 active; in the data active means z-score above about 3.2
* marks the source's active call; other numbers are inactive results; . = no result given; ! = a repeat was not active.

SMILES	HIV TAR-Tat	CDC25B CDK2 inh
COc1ccc(/C=C/C(=O)O)cc1OC	0.69	.
Cc1nc2ccccc2c2c1C(=O)N(CC1CCCO1)C2=O (configuration not stated)	0.78	7.4*
COc1ccc(-c2coc3cc(O)ccc3c2=O)c(OC)c1O	0.53	.
CN1CCc2c(sc(N)c2C#N)C1	-0.14	.
Cc1cc(Nc2ccc3c(c2)OCO3)n2nc(-c3ccco3)nc2n1	18*	.
CCOC(=O)c1cn2c3c(ccc(Cl)c3c1=O)OC(C)C2 (configuration not stated)	17*	.
Cc1ccccc1N1CSC2=C(C#N)C(c3ccc(Cl)cc3)CC(=O)N2C1 (configuration not stated)	-2.6	2
COc1ccc(S(=O)(=O)c2c(C(=O)c3ccc(C)cc3)cnc3cc4c(cc23)OCO4)cc1	-0.24	0.07
Cc1[nH]c2ccc(-c3nnc(SC(C)C(=O)Nc4ccc5c(c4)OCCO5)o3)cc2c1C (configuration not stated)	-2.1	0.43
CN(C)CCCNc1cc(N2CCCC2)c2noc3c2c1C(=O)c1ccccc1-3	8.8*	1.9
NCC(O)c1ccc(O)c(O)c1 (configuration not stated)	.	5.4*
CCOCCCNc1cc(N2CCN(C3CCCCC3)CC2)c2noc3c2c1C(=O)c1ccccc1-3	1.5	-1.8
CCOC(=O)c1c(C)oc2ncnc(NCc3ccccn3)c12	-1.4	.
Cc1cccc(C(=O)Nc2c(C(=O)N(Cc3ccco3)CC3CCCO3)oc3ccccc23)c1 (configuration not stated)	0.72	.
Oc1ccc(CN2CCN(c3ccccc3)CC2)c2cccnc12	2.1	.
O=c1cc(-c2ccc(O)c(O)c2)oc2cc(O)cc(O)c12	33*	.
CCCc1ccc(C(=O)CC2(O)C(=O)Nc3ccc(C)cc32)cc1 (configuration not stated)	0.93	.
c1ccc(-n2cnc3cc(NCc4ccco4)ccc32)cc1	-0.51	3.3
Cc1nn(-c2nncc(-c3ccc(F)cc3)n2)c2c1C(c1ccc(C(=O)O)cc1)CC(=O)N2 (configuration not stated)	3.7*	-2
CN(C)CCNc1cc(N2CCCCC2)c2noc3c2c1C(=O)c1ccccc1-3	17*	6.2*
COc1ccc(-c2nc(=S)c3c([nH]2)Oc2ccccc2C3)cc1OC	1.6	0.7
Cc1ccc(CNS(=O)(=O)c2ccc(-c3coc(C)n3)cc2)o1	0.78	.
COc1cc(OC)cc(C(=O)Nc2nc3c(s2)CCc2ccccc2-3)c1	.	-2.4
CC(C)C[C@@H](C=O)NC(=O)[C@H](CC(C)C)NC(=O)[C@H](CC(C)C)NC(=O)OCc1ccccc1	3.9*!	.
O=C(CCc1nc2sc3c(c2c(=O)[nH]1)CCCCC3)N1CCN(c2ncccn2)CC1	2.5	.
SMILES	HIV TAR-Tat	CDC25B CDK2 inh
Cc1c(C(=O)O)sc2ncnc(NCCc3ccco3)c12	0.32	.
O=C(O)c1ccccc1-c1c2ccc3cc(O)ccc3c2oc2c1ccc1cc(=O)ccc12	25*	-0.05
CCOc1cc(CNc2ccc3[nH]c(=O)[nH]c3c2)cc(Br)c1OC	-0.04	6.1*
CC(C)CCNC(=O)C1CCCN(c2nn3c(=O)c4c(nc3s2)CCCC4)C1 (configuration not stated)	1	.
CC12CN3CC(c4ccccc4)(CN(C1)C3c1ccccc1O)C2=O (configuration not stated)	-1.3	-0.68
Oc1ccc(-c2csc(Nc3ncccn3)n2)cc1O	.	-6.2
Cc1nc2c(C)cccn2c(=O)c1Cc1nnc(SCC(=O)Nc2ccc3c(c2)OCO3)n1C	0.66	-0.38
COc1ccc(N2CSC3=C(C#N)C(c4ccc(O)c(OC)c4)CC(=O)N3C2)c(OC)c1 (configuration not stated)	-4.1	3.5*
CC(C)NC(=O)c1ccc2c(c1)ncn2CCNC(=O)NCc1ccco1	-0.94	.
O=C1CC(c2ccco2)Cc2[nH]c(=O)c(-c3nc(-c4ccccc4)cs3)cc21 (configuration not stated)	-4.4	17*
CC1CC2(CC(C)(c3csc(Nc4ccccc4Cl)n3)OC2=O)C(=O)O1 (configuration not stated)	.	-1.8
CSc1ccc(C2CC(=O)N3CN(c4ccc(F)cc4)CSC3=C2C#N)cc1 (configuration not stated)	-4.9	5.2*
O=C1c2ccccc2C(=O)c2c1oc(C(F)(F)F)c2C(=O)c1ccc2ccccc2c1	.	9.3*
CC1(C)Cc2c(sc3nc(SCc4ccc5c(c4)OCO5)nc(N)c23)CS1	-0.32	-0.45
CCc1ccc(CNC(=O)NCc2noc3ccc(C)cc23)cc1	0.5	.
COc1ccc2c(c1)c1ncn(CCCN3CCN(C)CC3)c(=O)c1n2C	2.9	-13
CCc1nnc(SCC(=O)Nc2cc(OC)cc(OC)c2)c2cc3occc3n12	-1.3	.
COC(=O)c1ccc2c(c1)C1C=CCC1C(c1cccc3ccccc13)N2 (configuration not stated)	-14	-0.77
Fc1ccc(NC(c2ccc(F)cc2)c2nnc(-c3ccccc3)o2)cc1 (configuration not stated)	2.7	-2.1
CCOc1ccc(Br)cc1CNc1ccc2[nH]c(=O)[nH]c2c1	-4.5	7.5*
O=C1C=CC(=C(c2ccc(O)cc2)c2ccc(O)cc2)C=C1	-0.04	.
COc1cccc(C2CC(=O)N3CN(c4ccc(OC)cc4OC)CSC3=C2C#N)c1 (configuration not stated)	-0.1	5.9*
O=C(NCc1ccc(F)cc1)C1CCC(CNc2c(N3CCCC3)c(=O)c2=O)CC1 (configuration not stated)	0.75	-0.95
O=[N+]([O-])c1ccc(-c2csc(-c3cnccn3)n2)cc1	.	0.67
c1csc(-c2nn3cnnc3s2)c1	0.39	-0.82
SMILES	HIV TAR-Tat	CDC25B CDK2 inh
COc1ccc(-c2nc(CSc3nc4c(c(=O)[nH]3)CCCC4)c(C)o2)cc1	0.38	-0.78
CN(C)CCCN(C(=O)CCOc1ccccc1)c1nc2ccc(Br)cc2s1	-0.05	.
CN1CCN(c2cc(NCCO)c3c4c(onc24)-c2ccccc2C3=O)CC1	9*	0.56
N#Cc1c(SCC(=O)NCC2CCCO2)nc2c(c1-c1ccco1)CC/C2=C/c1ccco1 (configuration not stated)	20*	.
N[C@H](CO)C(=O)O	.	-0.64
CSc1sc(C(=O)NNC(=O)Nc2ccc(Cl)cc2)c2c1C1(CCC2)SCCS1	.	-1.5
Cc1ccc(-n2cc3c(c2-c2ccc(Br)cc2)c(=O)n(C)c(=O)n3C)cc1	-0.23	-1.6
COCCCN1CCn2c(nc3cc(NC(=O)NC4CCCCC4)ccc32)C1	-8.9	0.2
Cc1nnc(SCC(=O)Nc2ncc3c(n2)CC(c2ccco2)CC3=O)s1 (configuration not stated)	-1.4	4.2
O=C1C=C(S(=O)(=O)O)C2C=CC=CC2C1=O (configuration not stated)	.	0.35
CSc1cccc(NC(=O)CSc2nc(-c3ccc4c(c3)OCO4)nc3cc(=O)[nH]n23)c1	22*	.
NS(=O)(=O)c1cccc(NC(=O)c2cnc3ccccc3n2)c1	.	-0.36
CC(Sc1nnc(-c2ccncc2)o1)C(=O)Nc1ccc2c(c1)OCCO2 (configuration not stated)	1.3	11*
Cc1cc(NC2c3ncccc3C(=O)N2c2ccccc2)ccc1Br (configuration not stated)	1.3	.
CCOCCCNc1cc(N2CCN(c3ccccc3)CC2)c2noc3c2c1C(=O)c1ccccc1-3	1.6	-1.5
Cc1ccc(C2CC(=O)N3CN(CCc4ccccc4)CSC3=C2C#N)cc1 (configuration not stated)	-0.62	2.7
COc1ccc(Br)cc1C1CC(=O)N2CN(C)CSC2=C1C#N (configuration not stated)	3.3	5
O=C(Oc1ccccc1)c1sc2ccccc2c1Cl	2.5	.
CCOc1ccc(NC2=NS(=O)(=O)C(c3ccc(C(C)C)cc3)=C2C)cc1	-1.6	-0.85
CCOC(=O)c1c(C)oc2nc(C)nc(N(CC)CC)c12	-0.26	.
O=C(O)c1cc(-c2ccc(O)cc2)nc2ccc(Br)cc12	.	-1.1
